# Assay results published in the supplement of paper PMC9135407.
# Values joined by “and” are separate entries in the source; they are usually repeats but may differ in a detail not shown here. Equal entries are not always repeated. Structures can show the parent of a compound that is named as a salt. Hit rate of the full screen: of about 5,800 compounds, about 620 (11%) showed activity. The list comes from a sample in which actives are over-represented; it also holds similar structures and randomly drawn compounds. Values without a mark were called inactive.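 The calls were made as follows: active = score above a cut-off or among the top three wells of a plate; in these data no inactive exceeds 0.85.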
# System: primary human hepatic stellate cells (donor 1)
# Assay: scaled lipid accumulation score (0 = DMSO-like, 1 = nortriptyline-like); higher = stronger HSC inactivation (lipid re-accumulation), active = hit call of the paper
# Conditions: 48 h
# [1] = library stock concentration: 1 mM
# [2] = library stock concentration: 80 uM
# [3] = library stock concentration: 400 uM
# [4] = library stock concentration: 2 mM
# [5] = library stock concentration: 3.33 mM
# [6] = library stock concentration: 10 mM
smiles,measurement,setting,value
CCCCCCCCCCCC#CC#CC#CC#CC(=O)O [Eicosatetraynoic Acid],scaled lipid accumulation score,[1],≤ 0
COc1cc(OC)c(/C=C/S(=O)(=O)Cc2ccc(OC)c(NCC(=O)O)c2)c(OC)c1,scaled lipid accumulation score,[2],≤ -0.016
same,scaled lipid accumulation score,[3],≤ -0.016
same,scaled lipid accumulation score,[4],0.096
same,scaled lipid accumulation score,[5],0.068
same,scaled lipid accumulation score,[6],0.138 and 0.063
CC(C)NCC(O)COc1ccc(CC(N)=O)cc1 (racemic) [(RS)-Atenolol],scaled lipid accumulation score,[6],0.043
CN1CCC(NC(=O)C2=CC(=C3C(O)=CC(=O)C=C3Oc3ccc([N+](=O)[O-])cc3)ON2)CC1,scaled lipid accumulation score,[6],0.976 (active)
CN1CCC(NC(=O)c2cc(-c3c(O)cc(O)cc3Oc3ccc([N+](=O)[O-])cc3)on2)CC1,scaled lipid accumulation score,[5],0.756
COc1ccc2c(c1)C(=O)N(CCc1ccc(S(=O)(=O)NC(=O)NC3CCCCC3)cc1)C(=O)C2(C)C [Gliquidone],scaled lipid accumulation score,,≤ 0
CCCCCC=CCC=CCC=CCC=CCCCC(=O)OCC(O)CO (stereo unspecified) [1-Arachidonoyl Glycerol],scaled lipid accumulation score,[1],0.012
CCCCC/C=C\C[C@H](O)/C=C/C=C\C/C=C\CCCC(=O)O,scaled lipid accumulation score,library stock concentration: 100 uM,≤ -0.021
Cc1cc2c(OCC(CNC(C)(C)C)OC(=O)c3ccccc3)cccc2[nH]1 (stereo unspecified) [Bopindolol malonate],scaled lipid accumulation score,library stock concentration: 5.3 mM,≤ -0.006
COc1ccc(/C=C\c2cc(OC)c(OC)c(OC)c2)cc1O [Combrestatin A4],scaled lipid accumulation score,[1],0.237 (active)
COc1cc(/C=C/C(=O)O)ccc1O [Ferulic Acid],scaled lipid accumulation score,[5],≤ 0
same,scaled lipid accumulation score,[6],≤ 0
COc1cc(/C=C/C(=O)O)ccc1O [Ferulic acid],scaled lipid accumulation score,[6],≤ 0
COc1cc(/C=C/C(N)=O)cc(OC)c1OC,scaled lipid accumulation score,[6],0.006
Nc1[nH]nc2nc3ccccc3nc12,scaled lipid accumulation score,[6],≤ -0.006
CC(C)[C@H](N)C(=O)OCC(CO)OCn1cnc2c(=O)[nH]c(N)nc21 (stereo partly specified) [Valganciclovir HCl],scaled lipid accumulation score,[5],≤ 0
same,scaled lipid accumulation score,[6],0.028
COC(=O)C(Cc1ccc(OCCn2c(=O)sc3cc(C(=O)c4ccccc4)ccc32)cc1)C(=O)OC,scaled lipid accumulation score,[6],≤ 0
CCCCN(CC)c1nc(C)nc2c1c(C)cn2-c1c(C)cc(C)cc1C,scaled lipid accumulation score,[6],0.047
"Cc1ccc(NC(=O)c2ccc(CN3CCN(C)CC3)cc2)cc1Nc1nc(-c2cccnc2)cs1 [Masitinib (AB1010, Masivet) (2 mM)]",scaled lipid accumulation score,[4],1.37 (active)
"Cc1ccc(NC(=O)c2ccc(CN3CCN(C)CC3)cc2)cc1Nc1nc(-c2cccnc2)cs1 [Masitinib (AB1010, Masivet) (0.4 mM)]",scaled lipid accumulation score,[3],0.487
"Cc1ccc(NC(=O)c2ccc(CN3CCN(C)CC3)cc2)cc1Nc1nc(-c2cccnc2)cs1 [Masitinib (AB1010, Masivet) (10 mM)]",scaled lipid accumulation score,[6],0.755
Cc1ccc(NC(=O)c2ccc(CN3CCN(C)CC3)cc2)cc1Nc1nc(-c2cccnc2)cs1 [Masitinib] [listing 1 of 2 here],scaled lipid accumulation score,[2],≤ -0.009
same,scaled lipid accumulation score,[3],0.153
same,scaled lipid accumulation score,[4],0.121
Cc1ccc(NC(=O)c2ccc(CN3CCN(C)CC3)cc2)cc1Nc1nc(-c2cccnc2)cs1 [Masitinib] [listing 2 of 2 here],scaled lipid accumulation score,[6],1.07 (active)
Cc1ccc(NC(=O)c2ccc(CN3CCN(C)CC3)cc2)cc1Nc1nc(-c2cccnc2)cs1 [Masitinib (AB1010)],scaled lipid accumulation score,[5],1.13 (active)
same,scaled lipid accumulation score,[6],0.856 (active)
Cc1cc(C)c(-c2csc(NC(=O)c3ccccc3)n2)c(C)c1,scaled lipid accumulation score,[5],≤ -0.009
same,scaled lipid accumulation score,[6],0.033
Cc1ccc(-c2csc(NC(=O)c3ccccc3)n2)c(C)c1,scaled lipid accumulation score,[5],≤ -0.009
same,scaled lipid accumulation score,[6],≤ 0
CCCCCCCCCCCCCCCC(=O)C1=C(O)[C@@H](CO)OC1=O,scaled lipid accumulation score,library stock concentration: 13.6 mM,≤ -0.012
CC1(C)[C@H]2CC[C@]1(CS(=O)(=O)O)C(=O)C2=Cc1ccc(C=C2C(=O)[C@@]3(CS(=O)(=O)O)CC[C@@H]2C3(C)C)cc1,scaled lipid accumulation score,[6],≤ 0
O=C1NC(=O)/C(=C\c2cccc(C(F)(F)F)c2)S1 [PIM12 kinase inhibitor V],scaled lipid accumulation score,[2],≤ -0.001
same,scaled lipid accumulation score,[3],≤ -0.001
same,scaled lipid accumulation score,[4],≤ -0.001
same,scaled lipid accumulation score,[6],0.011
"CCCCCC(=O)CC[C@@H]1[C@@H](CCCCCCC(=O)O)[C@@H](O)C[C@H]1O [13,14-dihydro-15-keto Prostaglandin F1.alpha.]",scaled lipid accumulation score,[1],≤ 0
O=[N+]([O-])c1cc(Cl)ccc1S(=O)(=O)N1CCN(Cc2ccccc2)CC1,scaled lipid accumulation score,[6],0.048
CN(C)c1cnccn1,scaled lipid accumulation score,[6],≤ 0
CCCCC[C@](C)(O)/C=C/[C@H]1[C@H](O)CC(=O)[C@@H]1C/C=C\CCCC(=O)O [15(S)-15-methyl Prostaglandin E2],scaled lipid accumulation score,[1],≤ 0
CCc1cc2c(cc1N1CCC(N3CCOCC3)CC1)C(C)(C)c1[nH]c3cc(C#N)ccc3c1C2=O [listing 1 of 2 here],scaled lipid accumulation score,[2],≤ -0.016
same,scaled lipid accumulation score,[3],≤ -0.016
same,scaled lipid accumulation score,[4],0.126
CCc1cc2c(cc1N1CCC(N3CCOCC3)CC1)C(C)(C)c1[nH]c3cc(C#N)ccc3c1C2=O [listing 2 of 2 here],scaled lipid accumulation score,[6],1.17 (active)
N#Cc1ccc2[nH]c(O)c(-c3ccc(CN4CCOCC4)cn3)c2c1,scaled lipid accumulation score,[5],0.477
same,scaled lipid accumulation score,[6],0.769
CC#CCOC(=O)C1=CCCN(C)C1 [Arecaidine but-2-ynyl ester tosylate],scaled lipid accumulation score,[6],≤ 0
CCOC(=O)[C@H](CCc1ccccc1)N[C@@H](C)C(=O)N1Cc2cc(OC)c(OC)cc2C[C@H]1C(=O)O [Moexipril hydrochloride],scaled lipid accumulation score,[6],0.011
CCOC(=O)[C@H](CCc1ccccc1)N[C@@H](C)C(=O)N1Cc2cc(OC)c(OC)cc2C[C@H]1C(=O)O [Moexipril HCl],scaled lipid accumulation score,[5],≤ 0
same,scaled lipid accumulation score,[6],≤ 0
CO[C@H]1C[C@H](O[C@H]2[C@H](C)[C@@H](O[C@@H]3O[C@H](C)C[C@H](N(C)C)[C@H]3O)[C@@H](C)C[C@@]3(CO3)C(=O)[C@H](C)[C@@H](O)[C@@H](C)[C@@H](C)OC(=O)[C@@H]2C)O[C@@H](C)[C@@H]1O [Oleandomycin phosphate],scaled lipid accumulation score,,≤ 0
same,scaled lipid accumulation score,[6],≤ 0
CCCCCCCCCCCCCCCCOC[C@H](COP(=O)([O-])OCC[N+](C)(C)C)SC(=O)CCCCCC [Heptanoyl thio-PC],scaled lipid accumulation score,[1],0.071
Cn1cc(C2=C(c3c4n(c5ccccc35)CCC(CN)C4)C(=O)NC2=O)c2ccccc21 (stereo unspecified) [Bisindoylmaleimide X HCl salt (Ro 31-8425) (0.4 mM)],scaled lipid accumulation score,[3],0.132
CCCCn1c2ccc(O)cc2c2c3c(c(-c4ccccc4Cl)cc21)C(=O)NC3=O [Wee1 Inhibitor II],scaled lipid accumulation score,[5],≤ 0
Cn1cc(C2=C(c3ccc(Cl)cc3Cl)C(=O)NC2=O)c2ccccc21 [listing 1 of 5 here],scaled lipid accumulation score,[6],1.37 (active)
Cn1cc(C2=C(c3cn(CCCSC(=N)N)c4ccccc34)C(=O)NC2=O)c2ccccc21,scaled lipid accumulation score,[2],0.068
same,scaled lipid accumulation score,[3],0.267
same,scaled lipid accumulation score,[4],≤ 0
same,scaled lipid accumulation score,[5],≤ 0
same,scaled lipid accumulation score,[6],0.848
same,scaled lipid accumulation score,library stock concentration: 10.9 mM,0.832
Cn1cc(C2=C(c3cn(CCCSC(=N)N)c4ccccc34)C(=O)NC2=O)c2ccccc21 [Ro 31-8220 mesylate],scaled lipid accumulation score,[6],≤ -0.001
O=C1NC(=O)C(c2cn(CCCO)c3ncccc23)=C1c1cnccn1 [GSK-3b Inhibitor XI],scaled lipid accumulation score,[5],0.065
Cn1cc(C2=C(c3ccc(Cl)cc3Cl)C(=O)NC2=O)c2ccccc21 [listing 2 of 5 here],scaled lipid accumulation score,[2],0.035
same,scaled lipid accumulation score,[3],≤ -0.009 and 0.379
same,scaled lipid accumulation score,[4],0.225
same,scaled lipid accumulation score,[5],0.555
same,scaled lipid accumulation score,[6],0.564
Cn1cc(C2=C(c3c4n(c5ccccc35)CCC(CN)C4)C(=O)NC2=O)c2ccccc21 (stereo unspecified) [Bisindoylmaleimide X HCl salt (Ro 31-8425) (2 mM)],scaled lipid accumulation score,[4],≤ 0
Cn1cc(C2=C(c3ccc(Cl)cc3Cl)C(=O)NC2=O)c2ccccc21 [listing 3 of 5 here],scaled lipid accumulation score,[6],1.03 (active)
Cn1cc(C2=C(c3ccc(Cl)cc3Cl)C(=O)NC2=O)c2ccccc21 [listing 4 of 5 here],scaled lipid accumulation score,[4],1.13 (active)
same,scaled lipid accumulation score,[6],1.17 (active)
Cn1cc(C2=C(c3cn(CCCN)c4ccccc34)C(=O)NC2=O)c2ccccc21 [Bisindolylmaleimide VIII (acetate)],scaled lipid accumulation score,[1],≤ 0
Cn1cc(/C=C2\C(=O)Nc3cccnc32)c2ccccc21,scaled lipid accumulation score,[3],≤ -0.005
same,scaled lipid accumulation score,[4],0.002
same,scaled lipid accumulation score,[6],≤ -0.001 and ≤ -0.005
Cn1cc(C2=C(c3ccc(Cl)cc3Cl)C(=O)NC2=O)c2ccccc21 [listing 5 of 5 here],scaled lipid accumulation score,[6],1.22 (active)
Cn1cc(C2=C(c3cn(CCCSC(=N)N)c4ccccc34)C(=O)NC2=O)c2ccccc21 [Ro 31-8220 Mesylate],scaled lipid accumulation score,[5],≤ -0.009
same,scaled lipid accumulation score,[6],0.514
"NCCCn1cc(C2=C(c3c[nH]c4ccccc34)C(=O)NC2=O)c2ccccc21 [Bisindolylmaleimide III, Hydrochloride]",scaled lipid accumulation score,[5],≤ 0
Cn1cc(C2=C(c3cn(CCCSC(=N)N)c4ccccc34)C(=O)NC2=O)c2ccccc21 [Bisindolylmaleimide IX (mesylate)],scaled lipid accumulation score,[1],≤ 0
Cn1cc(C2=C(c3c4n(c5ccccc35)CCC(CN)C4)C(=O)NC2=O)c2ccccc21 (stereo unspecified) [Bisindoylmaleimide X  HCl salt (Ro 31-8425) (10 mM)],scaled lipid accumulation score,[6],≤ -0.005
CCCCCCCCCCCCCCCC(=O)OCC [Palmitic Acid ethyl ester],scaled lipid accumulation score,[1],≤ 0
C[N+]1(C)C[C@H](O)C[C@H]1C(=O)[O-] [Betonicine],scaled lipid accumulation score,,≤ 0
